Hits are enriched below; roughly 12% of the tested compounds scored in any of these assays.
BAZ2B inh = qHTS Assay for Inhibitors of BAZ2B; Potency, µM (doses to about 114 µM), inactives show at the top dose activity change, negative = inhibition, hits mostly inhibitors; 4.4% of 360,000 active; AID 504333, 2011; Bromodomain adjacent to zinc finger domain protein 2B (Homo sapiens), Q9UIF8; AlphaScreen BAZ2B-H3K14Ac peptide displacement; further: on the % scale 0 is the no-effect control and ±100 the full control effect; nearly all actives have a fitted effect of over 60% in size
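AlphaScreen luminescence quantifies BAZ2B engagement of H3K14Ac peptide; the protein and biotinylated peptide are both at 50 nM final, buffer PBS pH 7.4 with 0.01% Tween-20, all steps at room temperature.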
Sfp PPTase inh = qHTS Assay for Inhibitors of Bacillus subtilis Sfp phosphopantetheinyl transferase (PPTase); 4'-phosphopantetheinyl transferase ffp (Bacillus subtilis), Q9F4F7; Biochemical Sfp PPTase activity, qHTS; Potency, µM, for inactives: largest response in the series, negative = inhibition, actives largely listed as inhibitors; 3.5% of 310,000 active; AID 1490, 2009;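 further: the enzyme is Sfp with the accession as filed and its product quenches rhodamine fluorescence; 0% = enzyme reaction without inhibitor and -100% = no enzyme wells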
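Sfp 15 nM + cpd, 15 min RT; start w/ rhodamine-CoA 5 uM, BHQ-2-YbbR 12.5 uM (final); 50 mM Hepes pH 7.6, 10 mM MgCl2, 0.01% NP-40, 0.01% BSA; read 525/598 nm at 0 and 30 min.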
L3MBTL1 inh = qHTS Assay for the Inhibitors of L3MBTL1. 0.66% of 230,000 active. Potency, µM (doses to about 57.1 µM), inactives show top-dose activity, negative = inhibition, usual class: inhibitors. Lethal(3)malignant brain tumor-like protein 1 (Homo sapiens), Q9Y468. AlphaScreen L3MBTL1–H3K9me1 peptide binding; further: on the % scale 0 is the no-effect control and ±100 the full control effect; nearly all actives have a fitted effect of over 60% in size
Target sequence (Q9Y468 whole entry, looked up): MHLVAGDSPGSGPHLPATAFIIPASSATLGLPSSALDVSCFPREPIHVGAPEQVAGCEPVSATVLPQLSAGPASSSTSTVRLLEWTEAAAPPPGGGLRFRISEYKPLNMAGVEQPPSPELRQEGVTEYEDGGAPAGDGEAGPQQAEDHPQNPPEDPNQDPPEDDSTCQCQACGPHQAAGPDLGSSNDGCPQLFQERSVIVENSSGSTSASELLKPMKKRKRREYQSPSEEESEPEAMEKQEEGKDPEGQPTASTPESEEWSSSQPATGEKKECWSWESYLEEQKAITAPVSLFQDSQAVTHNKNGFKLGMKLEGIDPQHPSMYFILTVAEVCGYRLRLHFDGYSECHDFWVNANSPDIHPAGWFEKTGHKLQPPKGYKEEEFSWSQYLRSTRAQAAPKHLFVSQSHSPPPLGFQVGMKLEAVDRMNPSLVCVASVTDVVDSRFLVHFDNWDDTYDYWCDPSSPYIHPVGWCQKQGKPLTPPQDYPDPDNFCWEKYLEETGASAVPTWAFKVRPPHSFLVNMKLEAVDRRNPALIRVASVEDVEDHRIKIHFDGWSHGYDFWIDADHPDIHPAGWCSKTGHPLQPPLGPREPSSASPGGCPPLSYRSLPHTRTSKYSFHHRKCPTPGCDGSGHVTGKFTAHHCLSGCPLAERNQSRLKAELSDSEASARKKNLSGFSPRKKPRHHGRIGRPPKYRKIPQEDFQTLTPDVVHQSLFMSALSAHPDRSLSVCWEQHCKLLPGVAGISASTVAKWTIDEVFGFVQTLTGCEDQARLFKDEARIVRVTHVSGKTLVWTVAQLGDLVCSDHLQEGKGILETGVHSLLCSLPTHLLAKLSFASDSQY
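First, the protein-peptide complex forms for 30 min at room temperature (L3MBTL1 50 nM, biotinylated H3K9me1 peptide 75 nM). Next, compounds are pin-transferred and incubated 30 min. Finally, AlphaScreen beads are added and read after 30 min.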
HP1b binding inh = HTS for Inhibitors of HP1-beta Chromodomain Interactions with Methylated Histone Tails | AlphaScreen HP1-beta / biotin-H3K9me3 peptide binding | Potency, µM (doses to about 114 µM), for the others: at the top dose activity change, negative = inhibition, hits mostly inhibitors | 0.56% of 390,000 active; further: nearly all actives have a fitted effect of over 70% in size
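AlphaScreen: HP1-beta (50 nM) preformed 30 min with biotin-H3(1-18)K9me3 peptide (50 nM) in PBS pH 7.4, 0.01% Tween-20. Compound added for 30 min at RT, then streptavidin donor/nickel chelate acceptor beads (10 ug/mL) for 30 min.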
G9a block = qHTS Assay for Inhibitors of Histone Lysine Methyltransferase G9a | 8.8% of 350,000 active | G9a H3K9 monomethylation, AlphaScreen, 2 h | Histone-lysine N-methyltransferase EHMT2 (Homo sapiens), Q96KQ7 | Potency, µM (series often up to 102 µM), inactives show at the highest dose activity, negative = inhibition, usual class: inhibitors; further: on the % scale 0 is the no-effect control and ±100 the full control effect; nearly all actives have a fitted effect of over 75% in size
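G9a (20 nM) was preincubated 15 min with compound, then reacted 2 h at room temperature with 500 nM biotin-H3K9 peptide and 20 µM SAM. Monomethyl-H3K9 detected by AlphaScreen using anti-H3K9me1 antibody.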
JMJD2A Tudor inh = qHTS Assay for Inhibitors of JMJD2A-Tudor Domain | AlphaScreen JMJD2A-Tudor / H3K4me3 peptide binding | Potency, µM (top dose mostly 114 µM), for the others: top-dose activity change, negative = inhibition, hits mostly inhibitors | 4.4% of 390,000 active | AID 504339, 2011; further: on the % scale 0 is the no-effect control and ±100 the full control effect; nearly all actives have a fitted effect of over 50% in size
Starred values were filed as active, the others as inactive; u = inconclusive; x = no result given; [ ] = dose if it differs, or a comment. The call rests on the fitted dose curve; in most records, active means well fitted curve in the direction sought with a large enough effect; inconclusive means small, poorly fitted or top-dose-only effect, or another doubt; inactive means no such curve, though single readings can be large; an effect the other way counts as inactive or inconclusive. Potency means the concentration at half of the fitted maximal effect.

SMILES	BAZ2B inh	Sfp PPTase inh	L3MBTL1 inh	HP1b binding inh	G9a block	JMJD2A Tudor inh
O=C(Cc1cccc(NC(=O)C2CCCN(C(=O)C3CCCCC3)C2)c1)Nc1cccc(C(=O)N2CCCC2)c1 (stereo unspecified)	-1.5%	x	-0.4%	24.5%	-19.8%[2.33 µM]	-26.9%
CCN(CC)Cc1cc(NC2=NS(=O)(=O)c3ccccc32)ccc1OC(=O)C(C)C	1.8%	6.7%	x	44.7%	u	-8.3%
CNC(=S)N(CCc1c(C)[nH]c2ccc(C)cc12)Cc1cccs1	x	13.8%	x	-4.0%	44.7µM*	u
Cc1ccc(N=N/C(=C\O)C(=O)c2ccncc2)cc1	44.7µM*	-3.8%	x	-29.5%	u	u
O=C1c2ccccc2NC(c2cccc([N+](=O)[O-])c2)N1O (stereo unspecified)	u	-4.1%	x	29.1%	38.1%[0.501 µM]	-13.1%
Cn1c(N)c(C#N)c2c(c1=S)COC(C)(C)C2	1.6%	10.2%	x	12.1%	-16.0%	-10.9%
Nc1ncc(S(=O)(=O)NCc2cccc(Cl)c2)cn1	5.3%	x	x	29.2%[57 µM]	5.9%[59 µM]	16.8%
Cc1cc(C)n(-c2nc3cc(Cl)c(Cl)cc3nc2Nc2c(C)cccc2C)n1	3.3%	x	x	34.6%	4.4%[59 µM]	3.1%
COc1ccc(S(=O)(=O)NCCS(=O)(=O)N2CCN(c3ccccc3)CC2)cc1OC	-8.9%	x	x	22.7%[57 µM]	-13.1%[59 µM]	-17.6%
CSc1ccc(CNC(=O)c2ccc3c(c2)N(C)C(=O)C2CCCCN32)cc1 (stereo unspecified)	-20.7%	x	x	8.4%[57 µM]	-26.3%[59 µM]	-24.0%
CCC(C)(C)n1nnnc1C(c1cc2ccc(OC)cc2[nH]c1=O)N1CCc2ccccc21 (stereo unspecified)	u	10µM*	-14.5%	-21.8%	12.6µM*	u
CCN(c1cccc(C)c1)S(=O)(=O)c1cn(CC(=O)OC)c2ccc([N+](=O)[O-])cc12	-10.5%	9.8%	x	61.2%	18.9%[59 µM]	26.8%
Cc1cn2c(=O)cc(COC(=O)COc3ccc(F)cc3)nc2s1	-13.4%	x	x	19.3%	17.0%[59 µM]	-20.3%
COc1ccc(C2C(C#N)=C(N)Oc3c2oc(CO)cc3=O)c(OC)c1OC (stereo unspecified)	12.4%	-4.2%	4.8%	15.7%	-13.4%[59 µM]	11.2µM*
CCn1c(SCC(=O)NCc2ccco2)nc2c(c1=O)SC(C)C2 (stereo unspecified)	-6.6%	39.8µM*	-1.7%	5.4%	14.1µM*	-32.8%
O=C(NCc1ccc(F)cc1)c1ccc(N2CCc3ccccc32)c([N+](=O)[O-])c1	7.08µM*	1.7%	u	50.1µM*	25.1µM*	17.8µM*
CC(C)(C)C(=O)Nc1cc2c3c(c1)CCC(=O)N3CCC2	-8.3%	25.9%	x	34.4%	25.2%	10.0%
Cc1cc(Br)c(OCC(=O)NN)c2c1CCC2	0.7%	-1.6%	4.3%	44.7%	-1.5%	-17.4%
O=C(O)c1cccnc1SCc1cn2cc(Br)ccc2n1	u	-5.5%	-1.5%	4.5%	50.1µM*	-22.6%[11.4 µM]
Cc1oc(-c2ccc(Cl)cc2)cc1C(=O)O	-12.0%	-0.4%	x	7.7%	x	-18.2%
Nc1nc(NCc2ccc(Cl)c(Cl)c2)c2[nH]cnc2n1	x	x	x	26.8%	x	-25.5%
CC(/C=N/Nc1nnc(C)c(=O)[nH]1)=C\c1ccccc1	-42.3%	u	2.8%	17.3%	10µM*	-20.8%
